Data taken from article PMC7862700, “An all-to-all approach to the identification of sequence-specific readers for epigenetic DNA modifications on cytosine”.

Experiments:
Experiment in all cases: DAPPL (digital affinity profiling via proximity ligation, sequencing); 10 mM Tris-HCl pH 7.5, 50 mM NaCl, 1 mM DTT, 4% glycerol, room temperature, 30 min; GST-TFs on glutathione beads, 16-mer random dsDNA library, 0.1% formaldehyde crosslink after washing; high values mean tight binding
Conditions in all cases: protein: recombinant; tags: N-terminal GST; dsDNA, one strand shown
ERF = molecular target: T1, ERF (Homo sapiens, UniProt P50548 1-548)
T1 sequence: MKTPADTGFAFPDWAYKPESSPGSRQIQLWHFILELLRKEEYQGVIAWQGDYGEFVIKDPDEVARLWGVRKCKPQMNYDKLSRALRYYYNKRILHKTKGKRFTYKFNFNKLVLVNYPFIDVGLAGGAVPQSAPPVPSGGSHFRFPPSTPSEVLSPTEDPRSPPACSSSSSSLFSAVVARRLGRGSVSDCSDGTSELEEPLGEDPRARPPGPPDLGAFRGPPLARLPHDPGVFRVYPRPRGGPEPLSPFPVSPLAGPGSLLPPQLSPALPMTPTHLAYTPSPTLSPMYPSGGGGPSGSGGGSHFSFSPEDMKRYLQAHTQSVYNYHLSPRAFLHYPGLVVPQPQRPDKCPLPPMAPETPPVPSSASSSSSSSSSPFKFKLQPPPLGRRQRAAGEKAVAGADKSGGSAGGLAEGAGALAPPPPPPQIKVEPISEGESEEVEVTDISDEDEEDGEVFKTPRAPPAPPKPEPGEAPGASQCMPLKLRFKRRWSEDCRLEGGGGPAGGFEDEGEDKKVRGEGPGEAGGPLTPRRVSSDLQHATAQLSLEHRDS
In short: (§1)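 Binding signal is each hexamer's read frequency for a factor divided by its frequency in the tag-only sample. The factors were GST-fused human transcription factors from yeast, captured on glutathione beads, DNA-barcoded and pooled with that sample. Pools were incubated with 200 nmole of a random double-stranded 16-mer DNA library in Tris/NaCl/DTT/glycerol buffer at room temperature for 30 min, then washed, crosslinked with 0.1% formaldehyde, proximity-ligated with BsaI/T4 ligase (1 h, 37 °C), PCR-amplified and sequenced on an Illumina NextSeq500.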

ETV3L = molecular target: T2, ETV3L (Homo sapiens, UniProt Q6ZN32 1-361)
T2 sequence: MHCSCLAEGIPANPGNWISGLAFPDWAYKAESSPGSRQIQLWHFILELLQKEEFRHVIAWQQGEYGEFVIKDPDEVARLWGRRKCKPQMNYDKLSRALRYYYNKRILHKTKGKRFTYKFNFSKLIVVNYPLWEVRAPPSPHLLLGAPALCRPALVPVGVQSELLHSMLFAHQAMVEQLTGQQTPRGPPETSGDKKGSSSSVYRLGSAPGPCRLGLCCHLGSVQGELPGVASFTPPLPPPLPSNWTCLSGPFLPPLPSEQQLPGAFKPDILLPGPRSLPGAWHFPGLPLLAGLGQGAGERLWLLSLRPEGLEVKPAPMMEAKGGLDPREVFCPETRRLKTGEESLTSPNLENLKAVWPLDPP
In short: as §1

ETS2 = molecular target: T3, ETS2 (Homo sapiens, UniProt P15036 1-469)
T3 sequence: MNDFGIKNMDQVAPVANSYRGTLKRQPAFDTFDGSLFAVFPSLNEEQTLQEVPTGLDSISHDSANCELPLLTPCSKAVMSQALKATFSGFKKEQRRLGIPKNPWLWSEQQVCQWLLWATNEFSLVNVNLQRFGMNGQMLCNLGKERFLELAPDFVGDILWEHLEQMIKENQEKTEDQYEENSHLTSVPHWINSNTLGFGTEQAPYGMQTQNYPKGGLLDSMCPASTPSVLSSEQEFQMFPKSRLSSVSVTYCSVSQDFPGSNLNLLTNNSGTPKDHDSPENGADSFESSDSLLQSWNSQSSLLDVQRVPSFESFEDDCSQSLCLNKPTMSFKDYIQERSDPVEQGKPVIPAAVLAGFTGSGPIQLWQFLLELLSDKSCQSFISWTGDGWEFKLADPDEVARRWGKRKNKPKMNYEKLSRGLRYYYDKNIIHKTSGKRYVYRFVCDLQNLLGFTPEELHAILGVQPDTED
In short: as §1

SPDEF = molecular target: T4, SPDEF (Homo sapiens, UniProt O95238 1-335)
T4 sequence: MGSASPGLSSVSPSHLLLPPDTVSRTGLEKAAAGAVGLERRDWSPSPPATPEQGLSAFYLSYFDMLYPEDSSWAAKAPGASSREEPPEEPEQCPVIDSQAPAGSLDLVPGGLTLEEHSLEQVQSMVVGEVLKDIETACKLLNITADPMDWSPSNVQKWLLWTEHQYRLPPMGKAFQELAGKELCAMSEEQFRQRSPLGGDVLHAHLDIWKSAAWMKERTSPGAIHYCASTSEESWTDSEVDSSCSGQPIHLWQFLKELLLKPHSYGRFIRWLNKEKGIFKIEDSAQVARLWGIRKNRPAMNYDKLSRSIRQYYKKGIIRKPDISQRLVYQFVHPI
In short: as §1

ETV7 = molecular target: T5, ETV7 (Homo sapiens, UniProt Q9Y603 1-341)
T5 sequence: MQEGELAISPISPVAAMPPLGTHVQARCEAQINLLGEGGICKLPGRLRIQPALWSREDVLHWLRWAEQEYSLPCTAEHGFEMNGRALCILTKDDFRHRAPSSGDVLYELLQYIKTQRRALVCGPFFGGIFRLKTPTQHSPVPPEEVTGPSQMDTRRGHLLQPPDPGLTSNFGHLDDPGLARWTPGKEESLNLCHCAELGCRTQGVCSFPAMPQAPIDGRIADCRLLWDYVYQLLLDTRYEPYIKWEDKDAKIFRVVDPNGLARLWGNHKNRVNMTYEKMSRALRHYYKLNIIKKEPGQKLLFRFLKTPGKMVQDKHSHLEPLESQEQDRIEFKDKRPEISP
In short: as §1

ELF5 = molecular target: T6, ELF5 (Homo sapiens, UniProt Q9UKW6-2 1-255)
T6 sequence: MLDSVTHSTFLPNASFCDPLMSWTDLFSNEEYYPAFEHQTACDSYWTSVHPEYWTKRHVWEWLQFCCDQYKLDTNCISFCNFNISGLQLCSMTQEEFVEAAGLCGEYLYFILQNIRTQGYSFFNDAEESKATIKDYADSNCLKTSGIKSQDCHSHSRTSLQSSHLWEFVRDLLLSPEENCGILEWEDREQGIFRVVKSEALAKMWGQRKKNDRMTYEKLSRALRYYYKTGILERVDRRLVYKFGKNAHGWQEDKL
In short: as §1

ETV3 = molecular target: T7, ETV3 (Homo sapiens, UniProt P41162-2 1-143)
T7 sequence: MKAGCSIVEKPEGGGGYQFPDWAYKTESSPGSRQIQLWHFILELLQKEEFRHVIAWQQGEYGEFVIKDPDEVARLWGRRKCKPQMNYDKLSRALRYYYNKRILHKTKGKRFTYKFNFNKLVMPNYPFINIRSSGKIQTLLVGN
In short: as §1

ETV6 = ETV6 (Homo sapiens, UniProt P41212 1-452)
In short: as §1

ETV6, sequence (P41212 whole entry): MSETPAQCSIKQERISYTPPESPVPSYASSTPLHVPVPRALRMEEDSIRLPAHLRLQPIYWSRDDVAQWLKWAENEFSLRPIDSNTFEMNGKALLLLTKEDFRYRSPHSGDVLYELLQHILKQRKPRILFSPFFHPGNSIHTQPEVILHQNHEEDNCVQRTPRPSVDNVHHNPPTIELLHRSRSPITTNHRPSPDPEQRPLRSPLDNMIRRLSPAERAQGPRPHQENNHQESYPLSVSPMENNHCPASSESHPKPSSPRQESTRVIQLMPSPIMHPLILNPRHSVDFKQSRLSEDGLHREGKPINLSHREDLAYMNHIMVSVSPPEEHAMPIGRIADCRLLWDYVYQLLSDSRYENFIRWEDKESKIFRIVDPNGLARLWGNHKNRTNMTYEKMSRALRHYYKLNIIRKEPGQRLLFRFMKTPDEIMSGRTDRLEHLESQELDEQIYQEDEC

| Sequence | binding signal (ERF) | binding signal (ETV3L) | binding signal (ETS2) | binding signal (SPDEF) | binding signal (ETV7) | binding signal (ELF5) | binding signal (ETV3) | binding signal (ETV6) |
| --- | --- | --- | --- | --- | --- | --- | --- | --- |
| AAGTTT | 1.39 fold enrichment (6-mer frequency, TF over GST control) | 1.46 fold enrichment (6-mer frequency, TF over GST control) | 1.39 fold enrichment (6-mer frequency, TF over GST control) | 1.37 fold enrichment (6-mer frequency, TF over GST control) | 1.37 fold enrichment (6-mer frequency, TF over GST control) | 1.55 fold enrichment (6-mer frequency, TF over GST control) | 1.53 fold enrichment (6-mer frequency, TF over GST control) | 1.55 fold enrichment (6-mer frequency, TF over GST control) |
| GGAAAA | 1.12 fold enrichment (6-mer frequency, TF over GST control) | 1.31 fold enrichment (6-mer frequency, TF over GST control) | 1.27 fold enrichment (6-mer frequency, TF over GST control) | 1.12 fold enrichment (6-mer frequency, TF over GST control) | 1.26 fold enrichment (6-mer frequency, TF over GST control) | 1.67 fold enrichment (6-mer frequency, TF over GST control) | 1.31 fold enrichment (6-mer frequency, TF over GST control) | 1.53 fold enrichment (6-mer frequency, TF over GST control) |
| GGTTTC | 1.49 fold enrichment (6-mer frequency, TF over GST control) | 1.52 fold enrichment (6-mer frequency, TF over GST control) | 1.52 fold enrichment (6-mer frequency, TF over GST control) | 1.55 fold enrichment (6-mer frequency, TF over GST control) | 1.38 fold enrichment (6-mer frequency, TF over GST control) | 1.52 fold enrichment (6-mer frequency, TF over GST control) | 1.46 fold enrichment (6-mer frequency, TF over GST control) | 1.51 fold enrichment (6-mer frequency, TF over GST control) |
| ATGTTG | 1.24 fold enrichment (6-mer frequency, TF over GST control) | 1.23 fold enrichment (6-mer frequency, TF over GST control) | 1.22 fold enrichment (6-mer frequency, TF over GST control) | 1.31 fold enrichment (6-mer frequency, TF over GST control) | 1.43 fold enrichment (6-mer frequency, TF over GST control) | 1.15 fold enrichment (6-mer frequency, TF over GST control) | 1.33 fold enrichment (6-mer frequency, TF over GST control) | 1.22 fold enrichment (6-mer frequency, TF over GST control) |
| TGCATT | 1.45 fold enrichment (6-mer frequency, TF over GST control) | 1.39 fold enrichment (6-mer frequency, TF over GST control) | 1.34 fold enrichment (6-mer frequency, TF over GST control) | 1.41 fold enrichment (6-mer frequency, TF over GST control) | 1.22 fold enrichment (6-mer frequency, TF over GST control) | 1.25 fold enrichment (6-mer frequency, TF over GST control) | 1.34 fold enrichment (6-mer frequency, TF over GST control) | 1.35 fold enrichment (6-mer frequency, TF over GST control) |
| CTCCGT | 1.07 fold enrichment (6-mer frequency, TF over GST control) | 1.19 fold enrichment (6-mer frequency, TF over GST control) | 1.22 fold enrichment (6-mer frequency, TF over GST control) | 1.05 fold enrichment (6-mer frequency, TF over GST control) | 1.33 fold enrichment (6-mer frequency, TF over GST control) | 1.14 fold enrichment (6-mer frequency, TF over GST control) | 1.22 fold enrichment (6-mer frequency, TF over GST control) | 1.16 fold enrichment (6-mer frequency, TF over GST control) |
| AGCGAC | 1.32 fold enrichment (6-mer frequency, TF over GST control) | 1.13 fold enrichment (6-mer frequency, TF over GST control) | 1.15 fold enrichment (6-mer frequency, TF over GST control) | 1.01 fold enrichment (6-mer frequency, TF over GST control) | 1.22 fold enrichment (6-mer frequency, TF over GST control) | 1.2 fold enrichment (6-mer frequency, TF over GST control) | 1.14 fold enrichment (6-mer frequency, TF over GST control) | 1.17 fold enrichment (6-mer frequency, TF over GST control) |
| TGCACC | 1.21 fold enrichment (6-mer frequency, TF over GST control) | 1.21 fold enrichment (6-mer frequency, TF over GST control) | 1.08 fold enrichment (6-mer frequency, TF over GST control) | 1.2 fold enrichment (6-mer frequency, TF over GST control) | 1.02 fold enrichment (6-mer frequency, TF over GST control) | 1.16 fold enrichment (6-mer frequency, TF over GST control) | 1.24 fold enrichment (6-mer frequency, TF over GST control) | 1.19 fold enrichment (6-mer frequency, TF over GST control) |
